The source of these data is PubChem BioAssay.

Test [1] is described as follows: inhibitors of E-selectin induction by TNFa, primary screen, imaging, HUVEC, immunofluorescence, MLSMR starter and 10KST1 sets (AID 487;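 active = visually confirmed hit in the image check and inhibition above 20%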;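 for inhibition: signal is fraction of cell area covered by stained E-selectin grains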;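 for nuclei count: 100% = median nuclei count of all wells on the same plate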). As to conditions: HUVEC TNFalpha-induced E-selectin immunofluorescence imaging, at 2 µM; inhibition: stronger effect = higher value; nuclei count: measured here: cell number, toxicity.
A short description of test [2]: DUSP6 inhibitors restoring Erk phosphorylation by chemical complementation, primary imaging in DUSP6-transfected HeLa (AID 609;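 active = compounds giving at least 50% inhibition in the cell-based MKP-3 phosphatase rescue imaging test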;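 for inhibition: phospho-Erk level distribution per well compared with pooled transfected vehicle control wells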). The following applies: HeLa MKP-3 transfected, phospho-Erk imaging KS statistic, at 10 µM, cells stimulated with TPA for 15 min.
In test [3] the target is Dual specificity protein phosphatase 6 (Homo sapiens) (UniProt Q16828). The test is described as above. The following applies: HeLa MKP-3 transfected, phospho-Erk imaging KS statistic; at 10 µM; stronger effect = higher value; cells stimulated with TPA for 15 min.
Dual specificity protein phosphatase 6 (Homo sapiens), sequence (Q16828 whole entry, looked up): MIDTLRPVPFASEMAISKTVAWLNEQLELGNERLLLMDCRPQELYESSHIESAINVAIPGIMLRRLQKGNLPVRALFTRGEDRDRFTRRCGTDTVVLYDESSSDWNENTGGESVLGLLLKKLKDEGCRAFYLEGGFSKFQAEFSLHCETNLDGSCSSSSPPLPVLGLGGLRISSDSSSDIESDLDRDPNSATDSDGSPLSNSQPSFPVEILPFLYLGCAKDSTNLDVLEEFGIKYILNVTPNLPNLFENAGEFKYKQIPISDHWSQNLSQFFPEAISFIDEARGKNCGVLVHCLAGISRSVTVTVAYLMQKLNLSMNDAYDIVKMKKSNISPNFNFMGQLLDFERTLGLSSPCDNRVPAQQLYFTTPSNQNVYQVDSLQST
Test [4] concerns the target Voltage-gated potassium channel subunit beta-2 (Rattus norvegicus) (UniProt P62483). Put plainly: KvBeta enzyme negative modulators, primary screen, biochemical, NADPH fluorescence (AID 622).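 Note: slope of raw intensity against log time taken from 70 to 1610 s.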 As to conditions: recombinant KvBeta, 4-cyanobenzaldehyde reduction, at 10 µM, stronger effect = higher value.
For test [5] the target is unchanged. Put plainly: KvBeta positive modulators, primary screen, biochemical, NADPH fluorescence (AID 623;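 active = NADPH fluorescence slope more negative than the mean of all samples by about 3 SD, 99.7% confidence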;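 note: fluorescence intensity change per second fitted from 20 to 320 s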). The following applies: Recombinant KvBeta, NADPH fluorescence decrease slope, 10 min; at 10 µM; stronger effect = lower value.
The target of test [6] is Muscarinic acetylcholine receptor M4 (Homo sapiens) (UniProt P08173). The experiment in a line: compounds altering M4/GIRK thallium flux, either direction, primary screen, M4 allosteric agonist project, cell-based, HEK293 M4/GIRK, BTC-AM (AID 625;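 active = fluorescence slope after compound addition differing from the mean of all tested samples at 99.7% confidence, mostly higher but some lower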;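 note: thallium influx through GIRK channels coupled to M4 in HEK293 cells with BTC-AM dye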). As to conditions: at 10 µM, actives lie on both sides.
Muscarinic acetylcholine receptor M4 (Homo sapiens), sequence (P08173 whole entry, looked up): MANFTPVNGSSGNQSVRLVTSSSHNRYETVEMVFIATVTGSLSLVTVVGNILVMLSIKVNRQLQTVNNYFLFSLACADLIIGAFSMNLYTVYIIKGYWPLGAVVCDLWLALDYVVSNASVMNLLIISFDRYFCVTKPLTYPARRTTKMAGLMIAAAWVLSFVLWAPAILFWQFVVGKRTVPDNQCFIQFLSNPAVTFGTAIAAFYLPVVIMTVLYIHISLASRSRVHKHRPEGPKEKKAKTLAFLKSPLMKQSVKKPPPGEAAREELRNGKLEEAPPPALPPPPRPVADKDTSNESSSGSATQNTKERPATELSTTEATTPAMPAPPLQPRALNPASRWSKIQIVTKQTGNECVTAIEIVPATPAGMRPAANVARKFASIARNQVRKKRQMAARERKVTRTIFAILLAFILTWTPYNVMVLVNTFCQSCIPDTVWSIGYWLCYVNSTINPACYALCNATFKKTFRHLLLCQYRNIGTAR
A short description of test [7]: inhibitors of larval lipid processing in zebrafish, primary screen, whole organism, PED6 fluorescence, gall bladder and intestine (AID 686;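 active = a full or partial loss of lipid-probe fluorescence in the fish gall bladder, intestine or both, judged by eye; inactive = no fluorescence loss, or compound toxic to the fish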;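 note: larvae 5 to 7 days old with five fish per well; signal comes from phospholipase A2 cleavage of quenched PED6 carried via bile; overnight exposure to compound and PED6 before scoring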). The following applies: Zebrafish larvae PED6 lipid processing, fluorescence scoring; screened at 20 µM (by protocol).
Test [8] is described as follows: inhibitors of Chlamydomonas gravitaxis, primary screen, whole organism, Chlamydomonas reinhardtii, WT vs cilia-less mutant, absorbance, 96-well (AID 463189;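 active = inhibition at or above 50% relative to wild type and mutant plate controls; inactive = inhibition below 50%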;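 note: 0% = wild type cc124 cells in DMSO and 100% = ciliumless bld1 mutant cells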). The following applies: OD600 absorbance, 2 days, at 10 µM, stronger effect = higher value.
The target in test [9] is Alpha-2C adrenergic receptor (Homo sapiens) (UniProt P18825). The experiment in a line: modulators of alpha2C/GIRK thallium flux, primary screen, cell-based, HEK293 alpha2C/GIRK1/2 (AID 624;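 active = fluorescence slope after compound addition differing from the mean of all screened samples at 99.7% confidence, in either direction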;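 note: slope of fluorescence ratio to pre-addition baseline per second over 15 to 24 s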). The following applies: thallium flux BTC fluorescence, at 10 µM, actives lie on both sides.
Alpha-2C adrenergic receptor (Homo sapiens), sequence (P18825 whole entry, looked up): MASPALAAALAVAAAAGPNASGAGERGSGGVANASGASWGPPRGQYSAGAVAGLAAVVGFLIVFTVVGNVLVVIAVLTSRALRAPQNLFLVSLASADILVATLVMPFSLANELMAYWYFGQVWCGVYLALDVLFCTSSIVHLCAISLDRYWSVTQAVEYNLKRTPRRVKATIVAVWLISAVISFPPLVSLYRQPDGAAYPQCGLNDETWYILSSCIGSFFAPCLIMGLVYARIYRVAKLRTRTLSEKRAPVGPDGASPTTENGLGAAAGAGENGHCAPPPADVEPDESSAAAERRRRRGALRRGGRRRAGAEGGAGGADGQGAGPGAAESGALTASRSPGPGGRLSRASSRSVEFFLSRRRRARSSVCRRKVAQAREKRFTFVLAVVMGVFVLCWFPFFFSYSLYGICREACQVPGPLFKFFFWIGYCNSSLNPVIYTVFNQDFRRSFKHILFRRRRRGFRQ
Test [10] is described as follows: inhibitors of Sendai virus-induced IRF3 signaling, primary screen, TLR/RLR signaling modifier project, cell-based, Sendai virus stimulus, luciferase, 10K MLSCN set (AID 602276;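 active = inhibition at or above 50% at 10 µM; inactive = inhibition below 50%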;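 note: firefly luciferase from ISG56 promoter only with Renilla not read in this screen; 0% = Sendai virus plus DMSO and 100% = medium plus DMSO without virus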). As to conditions: HEK293 RL24 IRF3 luciferase reporter, at 10 µM, stronger effect = higher value. A general note: A reporter such as luciferase makes a cellular process visible.
The nature of test [11]: inhibitors of poly I:C-induced TLR3 signaling, primary screen, cell-based, poly I:C stimulus, luciferase, 10K MLSCN set (AID 602277;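 active = inhibition of the reporter signal at or above 50%; inactive = inhibition below 50%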). The following applies: HEK293-TLR3 RL24 IRF3 luciferase reporter, at 10 µM, stronger effect = higher value.
Test [12] can be described thus: inhibitors of mutant huntingtin aggregation, primary screen, imaging, exon1htt(103Q)mCFP cells, high-content imaging (AID 483;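 active = visual image review flags a hit and inhibition of aggregation exceeds 20%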;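 note: compound exposure lasted 3 days before fixation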;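 for nuclei count: percent of the per-plate median nuclei count of sample wells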). As to conditions: exon1htt(103Q)mCFP cell line, aggregate imaging, at 2 µM; inhibition of aggregation: stronger effect = higher value; nuclei count: measured here: cell count, toxicity.
The mark [13] stands for this setting: measured here: cell density z-score.
Setting [14] is: measured here: nuclear c-Myc green intensity z-score.
Setting [15] is: measured here: nuclear pErk red intensity z-score, stronger effect = higher value.

Each structure is given as a SMILES string. The source made the active and inactive calls.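 Rule for the calls, unless noted: active = fluorescence slope higher than the sample average by over 3 SD (cut at about -0.22 in these data, passing the limit was not always enough); inactive = the rest.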

Voltage-gated potassium channel subunit beta-2 (Rattus norvegicus), sequence (P62483 whole entry, looked up): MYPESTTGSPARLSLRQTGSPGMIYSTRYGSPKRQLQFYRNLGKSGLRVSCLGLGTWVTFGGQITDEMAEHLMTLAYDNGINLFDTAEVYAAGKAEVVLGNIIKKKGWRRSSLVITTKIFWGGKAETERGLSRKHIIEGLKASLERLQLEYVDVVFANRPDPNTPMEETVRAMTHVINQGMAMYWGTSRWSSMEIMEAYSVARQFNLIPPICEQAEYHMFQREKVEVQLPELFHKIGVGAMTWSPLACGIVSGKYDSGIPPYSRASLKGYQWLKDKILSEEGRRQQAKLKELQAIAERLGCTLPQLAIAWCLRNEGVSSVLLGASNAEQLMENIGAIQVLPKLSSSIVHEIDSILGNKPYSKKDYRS

For orientation: inhibition means the relative decrease from the control value, in per cent. As for `CCCOc1ccc(Cl)cc1CN1CCOCC1`, the inhibition is -21.7% (inactive) in test [1], 20.8% (inactive) in test [3] and 32.2% (inactive) in test [8]. The compound further registered a nuclei count in test [1] of 67.6%. For the same compound, the z-score in test [2] (setting [13]) was 0.154; in [2] (setting [14]) it was -1.58; in [2] (setting [15]), -0.239. Also, the fluorescence slope was -0.499 (inactive) in [4] and 0.0115 (inactive) in test [6]. Moreover, the NADPH fluorescence slope in test [5] was -3e-05 (inactive). Moreover, in [7], the compound was called inactive.
In the case of `COc1ccc(OC)c(C2=NOC(C(=O)Nc3c(C)n(C)n(-c4ccccc4)c3=O)C2)c1` (stereo unspecified), the fluorescence slope in test [4] was -0.546 (inactive). The NADPH fluorescence slope in [5] is -2.8e-05 (inactive). The slope in test [9] is 0.0073 (inactive). The inhibition in test [10] was -3.88% (inactive); in [11], 17.6% (inactive).
For `O=C(NCCC1=CCCCC1)C1CCN(S(=O)(=O)c2cccc3cccnc23)CC1`, in that order: -0.494 (inactive), 2.4e-05 (inactive), 0.00594 (inactive), -7.21% (inactive) and -9.62% (inactive).
Consider `CN1[C@@H]2CC(OC(=O)[C@H](CO)c3ccccc3)C[C@H]1[C@@H]1O[C@@H]12` (stereo partly specified), for which the inhibition in test [1] was -56.4% (inactive); in [3] it was 15.3% (inactive); in test [10] it was 2.34% (inactive); in test [11], 25.9% (inactive). The compound further had a nuclei count in [1] of 129%. In addition, the z-score in test [2] (setting [13]) was 0.18; in test [2] (setting [14]), -0.245; in test [2] (setting [15]), -0.715. Besides, the fluorescence slope in test [4] was -0.461 (inactive). Moreover, in test [5], the NADPH fluorescence slope was -3e-05 (inactive). Further, the slope in test [9] was 0.00551 (inactive).
For the compound `Cc1ccccc1-c1nc(CS(=O)(=O)CC(=O)N(C)C2CCCCC2)c(C)o1`, in [4], the fluorescence slope is -0.49 (inactive). In addition, the NADPH fluorescence slope in [5] was -3.4e-05 (inactive). Moreover, the slope in [9] was 0.00717 (inactive). The inhibition in test [10] was -5.9% (inactive); in test [11] it was -32.7% (inactive).
For `Cc1cccc(-n2ccnc2SCC(=O)Nc2cc(C)on2)c1`, the results for the fluorescence slope in [4] and in test [6] were -0.513 (inactive) and 0.00505 (inactive), respectively. Also, the NADPH fluorescence slope in [5] is 3.9e-06 (inactive). Moreover, the inhibition in test [10] was -19% (inactive); in [11] it was -43.2% (inactive).
Turning to `O=C(Nc1cc(Cl)ccc1Cl)c1noc2c1CCCC2`, the fluorescence slope in test [4] is -0.601 (inactive). Moreover, the NADPH fluorescence slope in test [5] was -9e-06 (inactive). The slope in test [9] was 0.00618 (inactive). In addition, the inhibition in test [10] is -3.4% (inactive); in test [11], 26.6% (inactive).
In the case of `Cn1c(=O)oc2cc(S(=O)(=O)NCCC(=O)N3CCc4ccccc4C3)ccc21`, the fluorescence slope in test [4] is -0.514 (inactive). For the same compound, in test [5], the NADPH fluorescence slope was -9.1e-05 (inactive). In addition, the slope in test [9] was 0.00621 (inactive). For the same compound, the results for the inhibition in [10] and in [11] were 13.9% (inactive) and 18.7% (inactive), respectively.
In the case of `CC(C)CCNC(=O)NC(=O)CSc1nnc(COc2ccccc2Cl)o1`, the inhibition of aggregation in test [12] is 13.9% (inactive). In addition, the nuclei count in [12] stood at 98.5%; in test [1], 126%. Moreover, the inhibition in test [1] is -53.1% (inactive); in test [10], 9.99% (inactive); in test [11], 21% (inactive). The fluorescence slope in test [4] is -0.513 (inactive); in [6] it was 0.00525 (inactive). For the same compound, in [5], the NADPH fluorescence slope is -7.7e-06 (inactive).
With `COc1ccc(CN2CC(C(=O)NCc3ccccn3)CC2=O)cc1` (stereo unspecified), the fluorescence slope is -0.582 (inactive) in test [4] and 0.00691 (inactive) in test [6]. Also, in test [5], the NADPH fluorescence slope was -2.5e-07 (inactive). In addition, the inhibition in [10] was 14.9% (inactive); in test [11] it was 23.4% (inactive).
In the case of `COc1ccc(CCN(C)CCCC(C#N)(c2ccc(OC)c(OC)c2)C(C)C)cc1OC` (stereo unspecified), the inhibition in [1] was -110% (inactive); in [3], 12.4% (inactive); in test [10], 2.16% (inactive); in test [11] it was 27% (inactive). Also, in test [1], the nuclei count worked out at 114%. Moreover, the z-score was -0.13 in test [2] (setting [13]), -0.251 in test [2] (setting [14]) and -0.441 in test [2] (setting [15]). The fluorescence slope in test [4] was -0.461 (inactive). Moreover, the NADPH fluorescence slope in test [5] is -2.2e-05 (inactive).
Consider `Cn1c(=O)[nH]c2cc3ccccc3cc21`, for which the fluorescence slope in test [4] is -0.527 (inactive); in test [6], 0.00589 (inactive). Moreover, in test [5], the NADPH fluorescence slope is -6.1e-05 (inactive). The inhibition was 4.54% (inactive) in [10] and 5.31% (inactive) in [11].
